Among all 69,000 compounds or so, about 8,600 (12%) showed an effect of 50% or more. Only a selection was taken, and strong results are over-represented in it overall.
system: Plasmodium berghei; test: Screen against P. berghei liver stage (PbLuc), transformed with Luciferase, at 10uM; assay type: functional, HepG2; details: tested at 10 uM

SMILES | INHIBITION
COCCC(=O)N1C[C@H]2CN(Cc3cccc(C)c3)C(=O)[C@H]2C1 | 14.9%
CCn1ncc2c1C(COC)N(C(=O)c1ccc3c(c1)OCO3)CC2 (stereo not drawn) | -33%
CCCc1cc(=O)n(CC(=O)NC(C)C)c(-n2nc(C)cc2C)n1 | 29.3%
O=C(CC1COCCN1)N1CCCN(C2Cc3ccccc3C2)CC1 (stereo not drawn) | -22.1%
CC(C)OCCOCc1cccc(NC(=O)NCc2ccccn2)c1 | 0.139%
COCCNC(=O)N1CCN(C(=O)Cc2ccccc2F)CC1 | -63.6%
O=C([C@H]1C[C@H]2CN(c3ncc(F)cn3)C[C@@H]1O2)N1CCCC1 | 41.2%
COCc1cnc2n1CCN(C(=O)c1cc3ccccc3o1)C2C (stereo not drawn) | 62%
CCS(=O)(=O)N1C[C@H]2CC[C@](O)(c3ccc(C)cc3)[C@H]2C1 | -2.11%
Cc1nccc(N[C@H]2CN(CC(C)(C)N3CCOCC3)C[C@@H]2C2CC2)n1 | -10.6%
COCC1CN(Cc2cc(C)on2)Cc2cn(CC3CCCC3)nc21 (stereo not drawn) | 15.3%
CC(C)(O)c1cn(C[C@H]2C[C@@H]3CCN2C[C@@H]3C(=O)N2CCOCC2)nn1 | -0.473%
COc1cnc(N2CC(N3CCOCC3)C2)nc1-c1ccnn1C | 41%
CC(C)N(C)Cc1cnc2n1CCN(C(=O)Cc1ccccn1)C2 | 24.3%
COCc1ncn(Cc2nc(-c3ccc(OC)cc3F)oc2C)n1 | 8.86%
c1cnn(CC2CCCCN2Cc2noc(C3CC3)n2)c1 (stereo not drawn) | -42.65%
CCS(=O)(=O)Cc1nc(-c2cnn3c(C)cc(C)nc23)no1 | 70.5%
c1ccc(N2CCOCC3(CCCN(c4nccs4)C3)C2)nc1 (stereo not drawn) | 19.8%
CC(C)Cc1cc(C(=O)NCc2nnc[nH]2)[nH]n1 | -21.3%
CCOc1cncc(N2CCCC2c2nnc3n2CCCCC3)n1 (stereo not drawn) | 24.2%
O=C(CN1CCCC1CC(=O)c1ccccc1)NCc1ccccn1 (stereo not drawn) | 1.93%
Cc1cccc(CN2C(=O)C[C@H]3[C@@H]2CCN3Cc2ccc(F)cc2)n1 | -4.82%
Clc1ccc(COCC2CCN(Cc3ccccn3)CC2)cc1 | 62.3%
Cc1cc(NC(=O)C2CCN(c3nnc(C)c(C)c3C#N)CC2)no1 | 19.4%
Cc1ccc(C(=O)N2CCC3(CC2)c2ccccc2[C@@H](N)[C@@H]3O)cc1F | 35.1%
CC(C)C(=O)N1CCC2(CCCN(CCOc3ccccc3)C2)C1 (stereo not drawn) | -4.27%

SMILES | INHIBITION
CCc1nnc(CN2CCC3(CC2)Nc2ccccc2NC3=O)o1 | 18.2%
Cc1cnc(N2CCCC(O)C2)nc1-c1ccnn1C (stereo not drawn) | 16.6%
COC(=O)c1cc(CN2CCN(c3nc(C)cnc3C)CC2)ccc1O | 51.2%
COc1nc2c(cc1C(=O)N1CCCOC(Cn3cccn3)C1)CCC2 (stereo not drawn) | 59.1%
CC(C(=O)N1CCCCC1)N1CCN(c2ncc(Cl)cn2)CC1 (stereo not drawn) | -15%
NC(=O)c1ccc(N2CCCCC2)c(NC(=O)c2cc(F)ccc2F)c1 | 93.1%
NC(=O)CCC1CCCN(Cc2cnc(N3CCCCC3)nc2)C1 (stereo not drawn) | 67.8%
Cc1ccc(CN2CC[C@@H]3OCCN(Cc4ccncc4)[C@H]3CC2)s1 | 58.3%
CCOCC1c2c(ncn2C(C)C)CCN1C(C)C (stereo not drawn) | 10.5%
Fc1cccc2ncnc(NCCCc3ccncc3)c12 | 73%
NC(=O)NC(=O)CCN1CCC(C(=O)c2cc(F)ccc2F)CC1 | 40.5%
COc1ccc(OC)c2c(C)cc(N(C)CCO)nc12 | 0.897%
COc1ccc(-c2cc3nn(CC(N)=O)c(=O)n3c(C)n2)cc1 | 14.3%
Cc1cnc(CN(C)C2CCN(Cc3nc4ccccc4s3)C2)o1 (stereo not drawn) | 15.3%
Cc1cnn(C2CCCN(C(=O)c3ccc(C(N)=O)cn3)C2)c1 (stereo not drawn) | 44.3%
CN1CCC2(CCN(CC3CCOCC3)CC2)C1=O | 26.5%
Clc1ccccc1C1(c2ccnc(C3CCCC3)n2)CCNCC1 | 94.4%
CC(C)N(C)C(=O)C1CCN(Cc2cc3c(cc2O)CCC3)CC1 | 33.6%
O=C(c1ccccc1)N1CCS(=O)(=O)[C@@H]2CCNCC[C@@H]21 | 38.2%
Cc1cnc(N2CCCOC(CN3CCCCC3)C2)nc1 (stereo not drawn) | 34.1%
CC(C)c1cc(N2CCSCC2)n2nccc2n1 | -6.03%
CC(=O)N1CC[C@H]2OCC[C@@H](C(=O)NCc3ccco3)[C@H]2C1 | 35.7%
COC(=O)c1ccccc1S(=O)(=O)NC(=O)c1cccc2c1OCCO2 | -7.36%
O=C(c1ccc(C2CCCO2)s1)N1CCN(c2ccccc2F)CC1 (stereo not drawn) | 80.1%
Cn1nccc1CN1CCOC(c2cccc(-c3cncnc3)n2)C1 (stereo not drawn) | 16.55%
CCOc1ccc(NC(C)=O)cc1S(=O)(=O)Nc1ccon1 | 7.83%

SMILES | INHIBITION
Cc1cc2c(N3CCCC(OCc4cccnc4)C3)ncnc2s1 (stereo not drawn) | 85.2%
CCOCC1CN(C(=O)c2cccn2C)Cc2cnn(CC3CC3)c21 (stereo not drawn) | 19%
Cc1ccc(CN2CCc3[nH]nc(C(=O)N(C)C)c3C2)s1 | 8.74%
CCNCc1ccc(OCc2ccc3c(c2)OCCO3)cc1 | 67.3%
CN(C)c1ccc2c(c1)CN(C(=O)c1ccnnc1)C2c1cnco1 (stereo not drawn) | -0.554%
CC(=O)N1CCCN(C(=O)Nc2ccccc2N2CCOC2=O)CC1 | 1.37%
COc1ccc(CC(=O)N2CCCC2c2nc(C)c(C)c(O)n2)cc1 (stereo not drawn) | 46%
O=S(=O)(c1ccccc1)N1C[C@@H]2COC[C@]2(CN2CCOCC2)C1 | 9.79%
Cc1nc(CN2CCC3(CCN(c4cnn(C)c4)C3=O)C2)cs1 (stereo not drawn) | -17.2%
NC(=O)c1cn2cc(-c3ccccc3Cl)n(CC3CC3)c(=O)c2n1 | 5.46%
CN(C)C(=O)N1C[C@H]2CC[C@@H](C1)N(C(=O)c1c(Cl)cccc1Cl)C2 | 12.1%
O=C(NC1CC2(CCN(CCO)CC2)c2ccccc21)c1ccsc1 (stereo not drawn) | 27.5%
O=C(NCc1ccc(F)cc1)NCC(O)(c1cccs1)C1CC1 (stereo not drawn) | -11.8%
Cn1ccc(C(=O)N2CCN(Cc3ccccc3F)CC2)cc1=O | -57%
Cc1cccc(CN2CCC3(CCCN(Cc4cnn(C)c4)C3)C2)n1 (stereo not drawn) | 64.7%
CCC(C)CNC(=O)[C@@H]1CCCN1c1nccc(Nc2ccccc2)n1 (stereo partly drawn) | 13.5%
Cc1noc(C)c1C(=O)N1Cc2ncn(C)c2C(COCC(C)C)C1 (stereo not drawn) | 36.7%
COCC(=O)Nc1ccccc1Sc1c(C)n[nH]c1C | 60%
Oc1nc(N2CCOCC2)nc2c1CCN(Cc1ccc(F)cc1)CC2 | 38.2%
Cc1ccc(C(=O)NCCCNS(C)(=O)=O)cc1C | -43.2%
c1cncc(CN2CCC(c3ccc4c(c3)OCO4)CC2)c1 | 6.4%
O=C(CO)N1CC[C@@H](N2CCN(c3ccccc3F)CC2)[C@H](O)C1 | 52.6%
OC(CN1CCN(Cc2ccc(F)cc2)CC1)C1CC1 (stereo not drawn) | -0.113%
COCC1COCCC12CCN(Cc1nccs1)CC2 (stereo not drawn) | 22.6%
O=C(Cn1cccnc1=O)NC(Cc1ccsc1)c1cccnc1 (stereo not drawn) | 14.7%
CCCOCCN1CCN(c2ncnc3[nH]ccc23)CC1 | -24%

SMILES | INHIBITION
Cc1cccc(C(=O)N2CC(C(=O)NCC3CC3)C3(CCOCC3)C2)n1 (stereo not drawn) | 37.1%
NS(=O)(=O)c1ccc(NCc2ccccc2)cc1C(F)(F)F | 77.7%
Cc1cccc(CO[C@@H]2CC[C@H]3[C@H]2OCCN3Cc2ccsc2)n1 | 16.6%
CCCNC(=O)CCNC1CSCCc2ccccc21 (stereo not drawn) | 76.9%
CCn1ncc2c(C(F)F)cc(-c3ccn(C)n3)nc21 | 8.05%
CN1CCN(CC(C)(C)C)CC1CCO (stereo not drawn) | -1.26%
CC(c1ccon1)N(C)C(=O)C1CCN(C(=O)C2CCC2)CC1 (stereo not drawn) | 57.5%
N#CCCN(Cc1cccnc1)C(=O)c1cc(Cl)c[nH]1 | 30.3%
Cn1ccnc1CN1CCCC2(CCN(CC3CCCO3)CC2)C1 (stereo not drawn) | 38.1%
Cc1[nH]c2ccccc2c1-c1ccnc(N[C@H](CO)CC(C)C)n1 | 56%
O=C(N1CCCC1)C12CC(CN1Cc1nccs1)C2 | -2.03%
O=C(NCCC(=O)N1CCCCCCC1)c1ccoc1 | -18%
CCc1ncc(CN2CCc3nc4sc(C)cc4c(=O)n3CC2)cn1 | 13%
O=C(c1cscn1)N1CC[C@@H]2[C@@H]1CCN2C1CCOCC1 | -23.1%
Cc1ccc(Nc2cc(N3CCN(S(C)(=O)=O)CC3)nc(C)n2)cc1 | -19.7%
CN(C)C(CNC(=O)c1ccc(-n2cnnn2)cc1)c1ccccc1Cl (stereo not drawn) | -20.5%
CC(=O)Nc1nc(C2CCN(C(=O)Cc3ccccc3)CC2)cs1 | 0.301%
CN1CCN(C(=O)[C@H]2C[C@H]3[C@H](CCN3Cc3cccs3)O2)CC1 | -7.24%
Cc1cc(C(=O)NC2(c3cccc(F)c3)CCOCC2)no1 | 20.6%
CC[C@@H]1N(Cc2cc(OC)cc(OC)c2)CCC[C@]12CCC(=O)N2C | -54.1%
COCc1nc(N(C)C)ncc1C(=O)Nc1cc(C)cc(C)c1 | 35%
CCSCc1nc(O)c2nnn(C3CCN(Cc4ccoc4)CC3)c2n1 | 18.39%
Cc1cc(C2CCCCN2C(=O)c2cccn2C)nc2nccn12 (stereo not drawn) | 18.3%
CCOCCCNS(=O)(=O)c1ccc2c(c1)NC(=O)C(C)O2 (stereo not drawn) | 2.55%
COc1ncccc1C(=O)N1CCCC(n2ccnc2C)C1 (stereo not drawn) | 54.7%
